Assay outcomes from PubChem BioAssay.
This is a sample that favours compounds with a hit; in the whole collection about 13% have one here.
G9a inh – qHTS Assay for Inhibitors of Histone Lysine Methyltransferase G9a; G9a H3K9 monomethylation, AlphaScreen, 2 h; Potency, µM (top dose mostly 102 µM), for the others: at the top dose activity, negative = inhibition, usual class: inhibitors; 350,000 tested, 8.8% active; AID 504332, 2011; also: potency is read from the fitted curve at half-maximal effect; % is scaled to controls: 0 for no effect and ±100 for the full control effect; nearly all actives have a fitted effect of over 75% in size
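G9a (20 nM) was preincubated 15 min with compound, then reacted 2 h at room temperature with 500 nM biotin-H3K9 peptide and 20 µM SAM. Monomethyl-H3K9 detected by AlphaScreen using anti-H3K9me1 antibody.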
miR-21 act – qHTS Assay for Modulators of miRNAs and/orActivators of miR-21 | HeLa miR-21 FLuc reporter, luciferase, 48 h | 340,000 tested, under 10 active | Potency, µM (doses to about 38.3 µM), for inactives: at the top dose activity change, positive = activation, usual class: activators;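 also: % of control where 0% means no effect; miR-21 action dims this reporter so a rising signal means less miR-21 action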
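HeLa cells endogenously expressing miR-21, stably carrying CMV-driven firefly luciferase with a downstream miR-21 binding site, 2000 cells/well. Titrations up to approximately 40 uM, 48 hours; luciferase luminescence read.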
Sfp PPTase inh – qHTS Assay for Inhibitors of Bacillus subtilis Sfp phosphopantetheinyl transferase (PPTase) | 4'-phosphopantetheinyl transferase ffp (Bacillus subtilis), Q9F4F7 | Biochemical Sfp PPTase activity, qHTS | Potency, µM, inactives show largest response in the series, negative = inhibition, actives largely listed as inhibitors | 310,000 tested, 3.5% active;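 also: the enzyme is Sfp with the accession as filed and its product quenches rhodamine fluorescence; potency is read from the fitted curve at half-maximal effect; 0% = enzyme reaction without inhibitor and -100% = no enzyme wells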
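Fluorescence-quenching assay: 15 nM Sfp-PPTase preincubated 15 min at room temperature with compound, then 5 uM rhodamine-CoA and 12.5 uM BHQ-2-labelled YbbR peptide added. Fluorescence (ex 525/em 598 nm) read at start and after 30 min; difference gives rate.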
Lamin A splicing – qHTS Assay for Modulators of Lamin A Splicing; Potency, µM (top dose mostly 46.1 µM), inactives show top-dose ratio change, negative = inhibition, actives largely listed as inhibitors; 200,000 tested, 0.01% active; HeLa LMNA splicing GFP/RFP minigene ratio, 48 h; active = well fitted inhibition curve with a large enough effect in the signal ratio, with a control signal flat, not every such curve was filed as active; inconclusive = small, poorly fitted or top-dose-only effect, or effect the other way, or a change in a side signal; the % refers to the signal ratio; also: potency is read from the fitted curve at half-maximal effect; % is scaled to controls: 0 for no effect and ±100 for the full control effect
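S3 HeLa cells stably expressing lamin A-EGFP splicing minigene plus DsRed2, 600 cells/well, 48 h compound exposure at 37C. Laser-scanning cytometry; analysed as GFP (500-530 nm)/RFP (575-640 nm) total intensity ratio; 0.5% DMSO vehicle.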
JMJD2E inh – qHTS Assay for Inhibitors of Human Jumonji Domain Containing 2E (JMJD2E) | Potency, µM (doses to about 57.1 µM), inactives show top-dose activity change, negative = inhibition, usual class: inhibitors | 230,000 tested, 1.6% active | Lysine-specific demethylase 4E (Homo sapiens), B2RXH2 | JMJD2E catalytic domain, FDH-coupled NADH fluorescence (FDH is formaldehyde dehydrogenase);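 also: potency is read from the fitted curve at half-maximal effect; 0% = wells with enzyme and -100% = buffer wells without enzyme; nearly all actives have a fitted effect of over 50% in size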
ALDH1A1 block – qHTS Assay for Inhibitors of Aldehyde Dehydrogenase 1 (ALDH1A1); Potency, µM (doses to about 75.3 µM), for the others: at the highest dose activity, negative = inhibition, actives largely listed as inhibitors; Aldehyde dehydrogenase 1A1 (Homo sapiens), P00352; 220,000 tested, 7.3% active; Purified ALDH1A1, NADH fluorescence, propionaldehyde substrate; active = well fitted inhibition curve with a large enough effect, not every such curve was filed as active; inconclusive = small, poorly fitted or top-dose-only effect, or another doubt; inactive = no such curve, though single readings can be large or run the other way;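 also: potency is read from the fitted curve at half-maximal effect; plate controls were no enzyme wells and a reference inhibitor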
Target sequence (P00352 whole entry, looked up): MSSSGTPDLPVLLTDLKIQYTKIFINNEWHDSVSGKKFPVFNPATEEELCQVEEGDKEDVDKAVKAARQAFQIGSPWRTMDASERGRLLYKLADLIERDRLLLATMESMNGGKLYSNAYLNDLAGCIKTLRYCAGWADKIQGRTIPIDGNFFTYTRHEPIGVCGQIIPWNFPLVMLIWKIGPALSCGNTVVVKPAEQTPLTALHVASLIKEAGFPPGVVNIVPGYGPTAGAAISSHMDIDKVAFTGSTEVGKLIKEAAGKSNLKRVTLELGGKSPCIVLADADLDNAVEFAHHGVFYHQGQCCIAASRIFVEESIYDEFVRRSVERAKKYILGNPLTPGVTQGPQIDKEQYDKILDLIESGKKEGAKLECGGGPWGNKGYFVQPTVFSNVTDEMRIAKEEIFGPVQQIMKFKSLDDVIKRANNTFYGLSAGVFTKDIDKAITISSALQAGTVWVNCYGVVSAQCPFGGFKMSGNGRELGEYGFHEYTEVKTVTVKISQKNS
An asterisk follows results filed as active; ? = inconclusive; · = no result given; [ ] = remark or other dose. Unless noted, calls follow the shape of the dose curve; as a rule, active = well fitted curve in the direction sought with a large enough effect; inconclusive = small, poorly fitted or top-dose-only effect, or another doubt; inactive = no such curve, though single readings can be large; an effect the other way counts as inactive or inconclusive.

SMILES | G9a inh | miR-21 act | Sfp PPTase inh | Lamin A splicing | JMJD2E inh | ALDH1A1 block
O=C(CCCCCn1c(=O)c2sccc2n(CC(=O)Nc2cc(C(F)(F)F)ccc2Cl)c1=O)NCc1ccccc1Cl | -23.7%[59 µM] | -11.3% | · | · | · | ·
Cc1c(Cl)cccc1NC(=O)C[C@H]1Sc2ccccc2NC1=O | · | · | · | · | · | 18.5%[13.5 µM]
CCOC(=O)C1=C(C)N(c2ccccc2)C(=O)C1 | 5.2%[59 µM] | -6.6% | 6.7% | -4.2% | 0.0% | 0.0%
COc1ccc(NC(=O)Cn2c(=O)n(CC3CCCO3)c(=O)c3ccccc32)c(OC)c1 (stereo not drawn) | -30.1% | 0.7% | 6.7% | ? | 0.6% | 0.0282µM*
CC[n+]1ccccc1/C=C/Nc1ccccc1 | 44.7µM* | -2.1% | -4.8% | · | 17.8µM* | 6.5%
c1ccc(-c2nn3c(C4CCCCC4)nnc3s2)nc1 | 8.0% | -3.2% | -9.5% | 4.4% | 5.0% | ?
O=C(O)C(Cc1c[nH]c2ccccc12)N1C(=O)C2C3c4ccccc4C(c4ccccc43)[C@@H]2C1=O (stereo partly drawn) | 50.1µM* | 0.0% | 17.1% | · | -1.6% | ·
CCc1ccc(NC(=O)Cn2c(=O)n(Cc3nc(C)no3)c(=O)c3cc4c(cc32)OCO4)cc1 | 9.3%[59 µM] | -1.2% | · | · | · | ·
Cc1cc(C)cc(N2C(=O)CSC23C(=O)N(CC(=O)NC2CCCCC2)c2ccccc23)c1 (stereo not drawn) | -27.5%[59 µM] | -5.6% | · | 7.8%[46 µM] | · | ·
COc1cccc(C(=O)NC(=S)Nc2nnn(C)n2)c1 | 2µM* | -16.1% | 50.1µM* | 1.4% | -6.1% | 22.4µM*
CCNC(=S)N1CCNC(=O)C1CC(=O)OC (stereo not drawn) | -4.5%[59 µM] | 5.9% | 79.4µM* | -0.6% | -9.8% | -0.5%
CCOC(=O)c1c(NC(=O)CSc2cn(CCNC(=O)c3ccc(OC)c(OC)c3)c3ccccc23)sc2c1CCCC2 | 6.5%[59 µM] | 3.4% | · | · | · | ·
C=CCOc1ccc(/C=C2/C(=O)ON=C2C)cc1OC | 50.1µM* | -0.2% | 44.7µM* | · | · | ·
CCOC(=O)CNC(=O)CSc1nc(N)cc(N)n1 | -2.5%[59 µM] | -4.9% | 18.2% | -0.5% | 4.3% | 8.9%
CCSc1nnc(NC(=O)C(CC)(C(F)(F)F)C(F)(F)F)s1 | 50.1µM* | ? | 13.2% | -14.3% | -6.4% | 7.2%
CC(O)c1cccc(N=Cc2ccc3ccccc3c2O)c1 (stereo not drawn) | 1.78µM* | 1.8% | 5.3% | · | · | ·
Cc1cc(OCC(=O)NC(C)c2ccccc2)ccc1[N+](=O)[O-] (stereo not drawn) | 5.4% | -1.1% | 2.3% | -7.9%[46 µM] | -2.2% | 25.1µM*
O=C(CSc1nc2ccccc2n1CCc1ccccc1)c1ccc(O)c(O)c1 | · | -13.7% | 50.1µM* | · | 22.4µM* | 14.1µM*
Cc1ccc(S(=O)(=O)N2CCN(C(=O)N3CCOCC3)C2C(C)C)cc1 (stereo not drawn) | 10.1%[59 µM] | -1.5% | 19.7% | 2.1% | -4.4% | -1.8%
COc1ccccc1N1CCN(/N=C/c2cccc(OC)c2OC)CC1 | 50.1µM* | -25.9% | 4.7% | ? | -7.1% | 1.1%
C/C(CC(=O)NCc1ccccc1)=N\NC(N)=S | 3.16µM* | 0.6% | 44.7µM* | · | -24.3% | -10.2%
CC[n+]1c(/C=C2/C=C(C)CC(C)C2)sc2ccccc21 (stereo not drawn) | 7.94µM* | 7.0% | 44.7µM* | · | 22.4µM* | ?
Cc1csc2nc(CSc3nncn3-c3ccccc3)c(Br)n12 | -37.2%[12.7 µM] | -12.3% | 13.4% | -3.2% | 5.9% | -12.8%
Cc1ccc(S(=O)(=O)NCC(=O)N(CCc2ccccc2)CC(=O)NCc2ccco2)cc1 | ? | 6.0% | -19.3% | 10.4% | -0.6% | 28.2µM*
FC(F)(F)c1cnc(C(c2ccccn2)c2ncn[nH]2)c(Cl)c1 (stereo not drawn) | 43.6% | 27.9% | 26.4% | ? | 25.1µM* | 14.0%
CCOC(=O)CSc1nnc(NC(=O)c2ccco2)s1 | 15.6% | 2.3% | 5.8% | · | · | ·
